# Results reported in PubChem BioAssay AID540267 (National Center for Advancing Translational Sciences (NCATS), 2011).
# Hit rate of the full screen: of about 340,000 compounds, about 530 (0.16%) were called active. About 2% were inconclusive and are not listed. Rule as the data show it: active = activity change below about -80%; inconclusive = between about -30% and that limit; inactive = weaker than that. The list comes from a sample in which actives are over-represented; it also holds similar structures and randomly drawn compounds.
# Test: Small Molecules that selectively kill Giardia lamblia: qHTS;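 also: parasites exposed to compound for two days anaerobically before the ATP read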
# Conditions: Giardia lamblia trophozoite viability; at 7.66 µM; hits give low values
# Source text: Giardia lamblia is a human pathogen afflicting impoverished nations, and the most common cause of outbreaks of diarrhea in the United States. Giardia has been classified by the CDC as a category B bioterrorism organism. The favored anti giardiasis drugs in the US are metronidazole or tinidazole, compounds that have undesirable side effects. Moreover, increasing resistance to drug regimes and recurrence are a concern. It is thus clear that alternative drug treatments are needed.
# In a collaboration between the University of Maryland, College Park and the NIH Chemical Genomics Center, a bioluminescence Giardia viability assay based on the trophozoites' ATP content was developed. This assay is suitable for high throughput screening, and miniaturized the assay for compound screening in 1536-well plates. The goal of the project is to screen the Molecular Libraries Small Molecule Repository (MLSMR) for compounds that selectively kill Giardia trophozoites.
# NIH Chemical Genomics Center [NCGC]
# NIH Molecular Libraries Probe Centers Network [MLPCN]
# Assay Submitter (PI): Osnat Herzberg, University of Maryland, College Park, MD.
# 1. Dispense 2 ul/well media
# 2. Dispense 23 nl/well compounds
# 3. Dispense 4 ul/well Giardia trophozoites at a concentration of 100 cells/well
# 4. Incubate 48 hrs at 37 deg C anaerobically
# 5. Dispense 4 ul/well ATPLite 1-Step Luminescence assay kit
# 6. Incubate 15-30 min at room temperature
# 7. Read luminescence signal on ViewLux plate reader
# % is scaled to controls: 0 for no effect and ±100 for the full control effect.
row,SMILES,activity change
1,CO[C@H]1[C@@H](O)[C@@H](C)O[C@H](O[C@H]2[C@H](Oc3cccc4c(O)c5c(=O)oc6ccc(C)c7c(=O)oc(c34)c5c67)O[C@H](C)[C@H](O)[C@@H]2O)[C@@H]1O,0.803% (inactive)
2,COc1cc([C@@H]2c3cc4c(cc3[C@H](OC(C)=O)[C@H]3COC(=O)[C@H]23)OCO4)cc(OC)c1OC,-7.09% (inactive)
3,CCN(CC)c1ccc([N+](=O)[O-])c2cccnc12,-13.7% (inactive)
4,CN(c1ccccc1)c1ccc([N+](=O)[O-])c2nonc12,-83.4% (active)
5,O=P1(Oc2ccccc2)CC(O)C(O)C(COCc2ccccc2)O1 (stereo not given),11% (inactive)
